Screening data (PubChem BioAssay)
Sampled rows, rich in hits. Any-hit rate of the full collection: about 2.8%.
IP6K1 inhibitor: IP6K1 kinase inhibition | AID 1645851 | IP6K1 kinase, ADP-Glo luminescence, 2 h; hits give low values | activity change, % (series mostly up to about 58 µM) | Q92551 | hit rate 0.81% among 140,000; in the data active = activity change below about -25%
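ADP-Glo luminescence measures ADP made by human IP6K1 during a 2 h RT reaction with ATP/IP6 (mix at 1.3 mM/130 uM); top library doses 57.5 and 19.1 uM final.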
SNCA viab count: cell viability loss counter-screen; HEK-293-SNCA-luc viability, GF-AFC fluorescence, 24 h; Potency, µM (doses to about 57.1 µM), hits mostly cytotoxic; hit rate 0.12% among 150,000; also: nearly all actives have a fitted effect of over 30% in size
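Cytotoxicity counterscreen: after 24 h compound treatment of genome-edited SNCA-luciferase HEK-293 cells, live-cell protease substrate GF-AFC read by fluorescence after 30 min; activity scaled between DMSO (0%) and medium-only (-100%), curves Hill-fitted.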
SNCA expr inh: reduces expression of the alpha-synuclein gene; HEK-293 SNCA-luciferase knock-in, luminescence, 24 h; Potency, µM (highest dose often 57.2 µM), usual class: inhibitors; hit rate 0.17% among 140,000; also: nearly all actives have a fitted effect of over 45% in size
KDM5B inh: blocks human KDM5B histone demethylase activity | hit rate 2.6% among 220,000 | Q9UGL1 | KDM5B demethylase, FDH-coupled NADH fluorescence (FDH is formaldehyde dehydrogenase) | AID 1347165 | Potency, µM (doses to about 57.7 µM), hits mostly inhibitors; also: nearly all actives have a fitted effect of over 70% in size
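Measured: NADH fluorescence change, 30 min, RT. System: KDM5BΔAP 200 nM final, H3K4me3 peptide, α-KG, Fe(II), ascorbate, NAD⁺ plus FDH, pH 7.5 HEPES. Compounds: titrated, 10 min pre-incubation with enzyme.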
Each line names hits and unclear results; the compound was inactive in the other large screens; ! = not confirmed by another sample. Unless noted, calls follow the shape of the dose curve; as a rule, active = well fitted curve in the direction sought with a large enough effect; inconclusive = small, poorly fitted or top-dose-only effect, or another doubt; inactive = no such curve, though single readings can be large; an effect the other way counts as inactive or inconclusive.

Cc1ccc(CNC(=O)Cn2ccn3nc4c(c3c2=O)CCCCC4)cc1	KDM5B inh 5.6µM
Cc1ccc(C)c([S+](=O)([O-])c2nnn3c2nc(N2CCC(F)CC2)c2ccccc23)c1	KDM5B inh 79.4µM
O=c1cc(CN2CCOCC2)occ1OCCCCCSc1ccnc2cc(C(F)(F)F)ccc12	SNCA viab count 30µM!, SNCA expr inh inconclusive (no result: KDM5B inh)
CN(Cc1ccccc1)C(=O)c1cc(-c2ccccc2C(F)(F)F)nc2c1cnn2C	none (no result: SNCA viab count, SNCA expr inh, KDM5B inh)
CCN1CCN(CC(=O)c2c(C)[nH]c3cc(C)ccc23)CC1	none (no result: IP6K1 inhibitor, SNCA viab count, SNCA expr inh)
Cc1ccccc1Nc1c(-c2cccc(O)c2)nc2ccc(Br)cn12	SNCA expr inh inconclusive, KDM5B inh inconclusive
CC(C)Cc1nc2nccc(-c3cccs3)n2n1	KDM5B inh 25.1µM
C=CCOc1c(OC)ccc2c1CN(C(C)C)C(=O)CCN2CC(O)COc1ccc(OC)cc1 (stereo not drawn)	none (no result: SNCA viab count, SNCA expr inh, KDM5B inh)
COc1ccc(NC(=O)CN2CCc3cc(OC)c(OC)cc3C2c2ccccc2)cc1 (stereo not drawn)	none (no result: IP6K1 inhibitor, SNCA viab count, SNCA expr inh)
Cc1noc(C)c1CC(=O)N1CCCC2(C1)Nc1cccnc1NC2=NC1CCCC1 (stereo not drawn)	KDM5B inh 25.1µM
CCc1noc(-c2cccn3c(CNC(=O)CCC4CCCC4)nnc23)n1	KDM5B inh 28µM
CC(C)(C)C(=O)COC(=O)c1nn(-c2ccccc2)c(=O)c2ccccc12	none (no result: IP6K1 inhibitor, SNCA viab count, SNCA expr inh)
C=CCNC(=O)c1ccccc1NC(=O)C1CCC1	none (no result: IP6K1 inhibitor, SNCA viab count, SNCA expr inh)
O=C(O)c1ccnc(-c2ccnc(NCCc3noc(C4CCC4)n3)n2)c1	KDM5B inh 28.2µM
Cn1nccc1-c1nccc2c(=O)cc(N3CCOCC3)oc12	KDM5B inh 35µM
CC(C)c1noc(-c2cccn3c(CNC(=O)c4cc5ccccc5[nH]4)nnc23)n1	KDM5B inh inconclusive
Clc1ccc(-c2onc3ccc(-c4ccccc4)cc23)cc1	none (no result: IP6K1 inhibitor, SNCA viab count, SNCA expr inh)
Cc1ncc(CO)c(CN2CCCC23Cc2ccccc2CNC3=O)c1O (stereo not drawn)	KDM5B inh 79µM
CC1CCc2c(-c3cccc(O)c3)nc3ccc4ccccc4c3c2C1 (stereo not drawn)	none (no result: IP6K1 inhibitor, SNCA viab count, SNCA expr inh)
Cc1cc(C)c([S+](=O)([O-])c2nnn3c2nc(N2CCOCC2)c2ccccc23)c(C)c1	KDM5B inh inconclusive
O=C(Nc1ccc2oc(-c3ccccc3F)nc2c1)c1ccc(Cl)cc1	none (no result: IP6K1 inhibitor, SNCA viab count, SNCA expr inh)
COc1ccc(F)cc1-c1ccc(C(=O)NCCCn2ccnc2C(C)C)cn1	KDM5B inh 28µM
COc1cccc(-c2ccnc(-c3nnc(C)n3C3CCCCC3)c2)c1	none
CCOc1ccccc1C(=O)NCc1nnc2ccc(-c3ccc(C)c(C)c3)nn12	KDM5B inh 32µM
CC(C)c1nc2c(c(-c3ccc(Cl)cc3)n1)CCN(Cc1ccsc1)CC2	SNCA expr inh inconclusive, KDM5B inh inconclusive
Cc1oc(-c2ccccc2F)nc1Cn1c(SCc2cccc(Cl)c2)nc2ccncc21	SNCA expr inh inconclusive
CCSc1ccccc1C(=O)NC(C)C	none (no result: IP6K1 inhibitor, SNCA viab count, SNCA expr inh)
C[C@H](C(=O)N1CCCC1)[C@@H]1CC[C@@]2(C)Cc3sc(-c4ccsc4)nc3[C@@H](C)[C@@H]2[C@H]1O	SNCA expr inh 5.6µM, KDM5B inh inconclusive
C1CCC(c2nc(CCOCC3CCCC3)no2)NC1 (stereo not drawn)	KDM5B inh 28µM
CCOC(=O)C1CCN(C(=O)c2cn3cc(-c4ccc(OC)cc4)sc3n2)CC1	none (no result: KDM5B inh)
CN(C)C[C@@H]1CN(c2ncccn2)C[C@H]1NC(=O)c1cccc2[nH]ccc12	none
CCC(C)C(=O)Nc1c(C(=O)OC)n(CC2CCCO2)c2ncc(NC(C)CO)cc12 (stereo not drawn)	KDM5B inh 28µM
COCCNC(=O)c1ccc2c(c1)N(C)C(CC(=O)NCCO)CO2 (stereo not drawn)	KDM5B inh 28µM
O=C(c1ccc2nccn2c1)N1CCC(Cc2ccccc2)CC1	none (no result: KDM5B inh)
CC1CCN(CC(=O)N2CCN(S(=O)(=O)c3ccc(F)c(F)c3)CC2)CC1	none (no result: IP6K1 inhibitor, SNCA viab count, SNCA expr inh)
CC(C)n1ncc2cc(NC(=O)CCc3ncc(-c4ccccc4F)o3)cnc21	none (no result: IP6K1 inhibitor, SNCA viab count, SNCA expr inh)
CC1(COc2ccccc2)COc2ccc(C(=O)NC3CCC(O)CC3)cc2N1 (stereo not drawn)	KDM5B inh 32µM
COC(=O)c1c(SCC(=O)Nc2ccccc2C(F)(F)F)[nH]c2ccc(Cl)cc2c1=O	none
COc1ccccc1C(=O)NCc1nnc2ccc(-c3ccc(C)cc3)nn12	SNCA viab count inconclusive, KDM5B inh 13µM
Cc1nc(NC2CCCCC2)ncc1C(=O)O	SNCA viab count inconclusive, KDM5B inh 31.6µM
COc1ccc(OC)c(C2=NOC(C(=O)O)C2)c1 (stereo not drawn)	KDM5B inh 28µM
COc1ccc(-c2nc(C)nc3c2CN(Cc2ccc(NC(C)=O)cc2)CC3)cc1	KDM5B inh 22µM
c1cc(-c2cc3c(ccn3Cc3ccncc3)c(N3CCOCC3)n2)c2cc[nH]c2c1	KDM5B inh 20µM
COc1ccc(-c2cnc3[nH]cc(CC(=O)NC4CCC(O)CC4)c3c2)cc1 (stereo not drawn)	KDM5B inh inconclusive
C[N+](C)(CCCCC(=O)O)C[Si](C)(C)C	none (no result: IP6K1 inhibitor, SNCA viab count, SNCA expr inh)
Cc1ccc(NC(=O)CCCn2nc(C)c3c(C)n(-c4ccccc4)nc3c2=O)cc1Cl	none
CCN(CC)C(=S)SC/C(=N/Nc1ccc(Br)cc1)c1ccccc1	none (no result: IP6K1 inhibitor, SNCA viab count, SNCA expr inh)
CCN(CC(=O)NC(C)(C)C)C(=O)NCc1cccc(C(F)(F)F)c1	none (no result: IP6K1 inhibitor, SNCA viab count, SNCA expr inh)
Cc1oc(C(O)c2ccccc2F)nc1C(=O)Nc1ccc(C(N)=O)cc1 (stereo not drawn)	none
O=C(Cc1c[nH]c2ncc(-c3ccccc3)cc12)Nc1ccc(Cl)cc1	none
Cc1ccn2c(=O)cc(CN3CC[C@@H]4[C@@H](CCC(=O)N4CCC(C)C)C3)nc2c1	KDM5B inh 28µM
CCc1nn(-c2ccc(OC)cc2)c(Oc2ccccc2F)c1CCC(=O)NCCOC	KDM5B inh 25µM
Cc1cccc(C(=O)NCc2nnc3c(-c4nc(C(C)C)no4)cccn23)c1	KDM5B inh 28.2µM
CCc1noc(-c2ccn3c(CNC(=O)c4cccc(OC)c4)nnc3c2)n1	KDM5B inh 28.2µM
COc1cccc(CC(=O)NCC2Cn3cccc3CN2Cc2ccccc2)c1 (stereo not drawn)	none (no result: KDM5B inh)
Cc1ccc(-c2cc(C(=O)N3CCC(Cc4nncn4CC4CC4)CC3)c3ccccc3n2)cc1C	KDM5B inh 22µM
Cc1ccc(C(=O)NCc2nnc3c(-c4nc(C(C)C)no4)cccn23)cc1C	KDM5B inh 28.2µM
COc1cc(Cl)c(C)cc1NC(=O)CSc1ncc(S(=O)(=O)c2ccc(C(C)(C)C)cc2)c(=O)[nH]1	none
Cn1c(=O)c2c(nc(SCC(=O)O)n2Cc2c(F)cccc2Cl)n(C)c1=O	none (no result: IP6K1 inhibitor, SNCA viab count, SNCA expr inh)
Cc1nc2c(C(=O)O)cnn2c(C)c1Cc1ccccc1	KDM5B inh inconclusive
CN(C)C(=O)CN1CCN(C(C(=O)O)c2c[nH]c3ccc(OCC#N)cc23)CC1 (stereo not drawn)	none (no result: IP6K1 inhibitor, SNCA viab count, SNCA expr inh)
COc1cccc(-c2cc3c(=O)n(CCNC(=O)c4cc(F)cc(F)c4)ccn3n2)c1	none
